High-throughput results from PubChem BioAssay.
WT yeast gro inh: growth inhibition of WT yeast, mitochondrial fusion screen. mitochondrial fusion phenotypic screen, WT strain. inhibition, % at 10 µM. 190,000 compounds, 2.1% hits; in the data active = inhibition above about 58%; tested in S. cerevisiae
Insulin prom inh: TRM-6 insulin promoter activity inhibition | TRM-6 cells (human fetal islet line), insulin promoter-eGFP reporter, imaging; reporter expression induced with tamoxifen | inhibition, % at 2 µM | 130,000 compounds, 0.9% hits;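 active = inhibition above the mean plus 3 SD, with well images judged a real hit on visual review, cut at about 60% in these data, passing the limit was not always enough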
Insulin prom up: MIN6 insulin promoter up-regulation; MIN6 insulin promoter-GFP reporter, high-content imaging; active compounds read high; z-score at 5 µM; 190,000 compounds, 0.3% hits; AID 1625;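 active = z-score above 3 at 5 µM with at least 500 cells counted in the well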
ROMK primary: modulates human ROMK potassium channel activity; P48048; 130,000 compounds, 2% hits; AID 1918; B-score at 10 µM; Tet-inducible ROMK, thallium flux fluorescence; actives lie on both sides;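 active = signal ratio slope over the read window, or its plate-corrected B-score, at least 3 SD from the plate mean, either direction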;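 also: B-score of the F/F0 ratio slope over 7 to 12 s after thallium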
Target sequence (P48048 whole entry, looked up): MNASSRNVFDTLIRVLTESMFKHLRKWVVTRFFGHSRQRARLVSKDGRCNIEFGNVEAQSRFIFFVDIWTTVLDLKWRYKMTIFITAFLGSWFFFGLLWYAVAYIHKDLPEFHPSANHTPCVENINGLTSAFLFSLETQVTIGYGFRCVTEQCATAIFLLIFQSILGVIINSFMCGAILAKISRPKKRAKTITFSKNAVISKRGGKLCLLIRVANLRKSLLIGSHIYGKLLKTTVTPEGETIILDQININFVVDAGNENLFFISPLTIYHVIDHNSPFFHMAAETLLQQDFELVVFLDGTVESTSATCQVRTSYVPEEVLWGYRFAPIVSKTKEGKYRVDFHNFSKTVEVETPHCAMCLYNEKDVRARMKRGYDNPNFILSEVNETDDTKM
Lmaj promast: reduces viability of Leishmania major promastigotes. AID 1063. 200,000 compounds, 9% hits. resazurin fluorescence viability. inhibition, % at 10 µM; in the data active = inhibition above about 50%;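 also: promastigotes grown with compound for 44 hours at 28 °C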
KCC2 mod: modulators of human KCC2 chloride dependent transport. 190,000 compounds, 2.2% hits. Q9H2X9. KCC2 cells, thallium flux FluoZin-2 fluorescence. B-score of Tl+ flux slope (higher = more flux/activation; lower = inhibition) at 10 µM. AID 1456;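 active = thallium flux slope and its plate-corrected score both differing from the plate sample mean at a set confidence after two filtering rounds, in either direction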;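 also: slope of fluorescence scaled to starting intensity during 10 to 20 s after thallium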
* = called active by the depositor; u = inconclusive; x = no result shown. Only some compounds are listed: those with a hit (about 12% of all), similar ones and a draw of the others.

SMILES	WT yeast gro inh	Insulin prom inh	Insulin prom up	ROMK primary	Lmaj promast	KCC2 mod
COc1ccc(NC(=S)N(CCc2c(C)[nH]c3ccccc23)Cc2cccnc2)cc1	-11	48	0.05	0.11	100*	-0.43
O=C(Nc1ccn([C@H]2CC[C@@H](CO)O2)c(=O)n1)c1ccccc1	x	x	x	x	x	-0.73
CN(C)/N=C/C=C1\CCC/C(=C\c2ccc(F)c(F)c2)C1=O	10	x	-0.45	-2.2	97*	x
Cc1cccc(C(C)C)c1NC(=O)COC(=O)COc1ccc2c(C)cc(=O)oc2c1	4	x	0.28	x	0	0.73
O=C(O)c1nn(CCSc2ccccc2F)c(=O)c2ccccc12	x	x	0.78	x	x	-1.6
CN(C)C(=O)c1ccc(-n2nc(C(F)(F)F)c3c2CCCC3)cc1	1	3	0.02	x	-2	-0.59
Cc1cc(C)cc(N(CC(=O)NC2CCCCCC2)S(=O)(=O)c2c(C)[nH]c(=O)[nH]c2=O)c1	x	x	-0.47	-0.45	x	0.17
Cc1nc2ccc(S(=O)(=O)NCC(=O)N3CCc4ccccc4C3)cc2s1	31	-244	0.73	x	-5	-0.022
N#Cc1ccsc1NC(=O)CN1CCN(Cc2ccccc2)CC1	-2	x	-1.3	0.28	3	-1.2
COc1ccc(CN(C)Cc2nc3scc(-c4ccccc4)c3c(=O)[nH]2)cc1OC	4	-27	-0.28	-0.26	63*	0.23
COc1ccc(C)cc1NC(=O)C(OC(=O)C1CC1)c1ccccc1 (stereo not given)	4	x	0.39	-1.7	0	-2.2
CCOC(=O)Cc1csc(NC(=O)CSc2nnnn2-c2ccc(CC)cc2)n1	4	6	x	x	-6	-3
COc1ccccc1NS(=O)(=O)c1cccc(NC(=O)c2ccc3ccccc3n2)c1	30	x	-0.15	x	43	0.61
CCN1C(=O)/C(=C\c2nc3ccccc3c(=O)n2CC)c2ccccc21	25	x	0.53	-0.43	96*	-0.43
NC(=O)NC(=O)COC(=O)c1sc2ccccc2c1Cl	x	x	0.25	x	x	1.2
O=C(Nc1ccc2c(c1)CCC2)c1ccc(Cl)nc1	-14	29	-0.34	-0.15	15	0.43
NNC(=O)CN1C(CN2CCOCC2)=Nc2ccc(Br)cc2C1c1ccccc1 (stereo not given)	-4	x	-0.1	-0.98	-2	x
CCC(=O)Nc1ccc(Cl)c(NC(=S)NC(C)=O)c1	-8	x	0.32	-0.064	2	0.93
CCCc1nc(C)c(-c2ccc(OC)c(OC)c2)c(=O)[nH]1	10	37	0.16	2.1	-3	x
O=C(CCC1CCCN(Cc2ccc3c(c2)OCCO3)C1)NCc1ccccc1F (stereo not given)	x	x	-0.76	x	x	-0.73
C=CCN1C(=O)C(CC(=O)Nc2ccc(OC)cc2)SC1=Nc1ccc(S(N)(=O)=O)cc1 (stereo not given)	-1	x	-0.09	-0.037	-10	0.81
Nc1cc[n+](CC(=O)c2ccc3c(c2)OCCO3)cc1	36	-4	0.64	x	78*	0.69
COc1cc(/C=N/NC(N)=S)ccc1OCc1ccc(C)cc1	14	-18	-0.13	0.061	100*	-0.39
Cc1cccc(OCC2CCCN(Cc3nc(C4CC4)no3)C2)c1 (stereo not given)	24	39	x	-0.96	62*	-0.18
Cc1c(Cl)cccc1NC(=S)N1CCCN(Cc2ccc(F)cc2)C1	2	-40	-1.7	x	89*	-0.12
SMILES	WT yeast gro inh	Insulin prom inh	Insulin prom up	ROMK primary	Lmaj promast	KCC2 mod
Cc1cccc2cc(CN(CC3CCCO3)C(=S)NCc3ccco3)c(=O)[nH]c12 (stereo not given)	-13	8	x	-0.019	10	-0.33
COc1cc(C2C3C(=O)N(Cc4ccccc4)C(=O)C3ON2c2ccccc2)cc(OC)c1OC (stereo not given)	4	-35	-0.77	x	-1	-0.15
CCc1nnc(NC(=O)c2ccc(Cl)c(S(=O)(=O)N3CCc4ccccc43)c2)s1	3	x	-0.29	-2.5	6	-1
O=C(NC(=S)Nc1ccccn1)c1cc(-c2ccccc2)nc2ccccc12	30	50	0.57	x	10	22*
Cc1cc(C(=O)N/N=C/c2cccs2)n[nH]1	7	x	0.37	1.2	3	1.1
c1ccc(-c2csc(Nc3cccnc3)n2)nc1	-2	-454	-0.08	x	58*	-2
CCOc1ccc(C2=C(C=Nc3c(C)n(C)n(-c4ccccc4)c3=O)C(c3ccc(F)cc3)c3ccccc3O2)cc1 (stereo not given)	17	5	-4.2	0.75	57*	0.13
CC[n+]1c(/C=C2\C=C(C)CC(C)(C)C2)sc2ccccc21	14	x	u	-0.3	100*	-0.75
CC(C)CC(=O)NNC(=S)Nc1ccc(S(N)(=O)=O)cc1	-2	35	1	0.054	-6	-0.31
C/C(=N\Nc1nc2c(s1)CCCC2)c1ccccc1	43	32	1	1.3	52*	0.28
CC(=O)c1c(COC(=O)c2ccc(Cl)cc2)nc2ccccc2[n+]1[O-]	x	x	0.42	0.27	x	-0.31
COc1cc2c(cc1NC(=O)CN1C(=O)NC3(CCc4ccccc43)C1=O)oc1ccccc12 (stereo not given)	66*	0	-1.1	0.082	18	0.47
Cc1ccc(C)c(Cn2c(O)c(N=NC(=S)Nc3ccccc3F)c3ccccc32)c1	-21	x	-1.4	0.98	96*	4
CCN(C(=O)c1cc2cccc(OC)c2oc1=O)c1ccccc1	-7	-34	0.59	x	6	0.3
COc1cc(CNCC(O)c2ccccc2)ccc1OCc1ccc(Cl)nc1 (stereo not given)	26	20	-1	-0.91	100*	-1.4
O=[N+]([O-])c1ccccc1Oc1ccccc1Cl	-16	-31	x	-0.19	3	0.36
COc1ccc(OC)c(/C=C2\SC(=S)N(Cc3cccnc3)C2=O)c1	27	43	-0.3	x	82*	-0.7
O=C(c1cccc(C(F)(F)F)c1)C1CCCN(Cc2ccc(OCCO)cc2)C1 (stereo not given)	1	-4	x	-0.3	81*	1.2
CCOc1ccc(NC(=O)CN(C)CC(=O)Nc2cc(Cl)ccc2C#N)cc1OCC	-19	26	-0.61	x	86*	-0.29
Cc1cccc(NC(=O)CN2C(=O)NC(Cc3ccccc3)C2=O)c1 (stereo not given)	-6	41	0.17	-0.92	-3	-0.6
CCc1ccc(S(=O)(=O)NCCc2csc(C)n2)s1	-4	0	-0.42	0.017	-5	-0.085
COc1ccc(-c2csc(-n3ncc(-c4cccs4)c3N)n2)cc1	4	x	-0.13	-0.36	-13	x
CCc1ccc(-c2cn3c(n2)SCC3)cc1	8	83*	-0.42	-1.3	9	1.7
CC(Sc1nc2ccccc2[nH]1)C(=O)O (stereo not given)	9	50	x	-0.058	-4	x
CCN(CC)c1ccc2c(C)c(Cl)c(=O)oc2c1	11	x	-1.3	-1.8	4	1.1
COc1ccc(S(=O)(=O)N2CCOCC2)cc1C(=O)Nc1ccon1	1	-386	0.54	x	2	-1.6
COc1ccccc1N1CCN(C(=O)c2ccc3[nH]c4c(c3c2)CC(C)CC4)CC1 (stereo not given)	72*	-23	-0.06	-0.23	99*	0.41
